Measurements published in paper PMC4552634, “A New Set of Chemical Starting Points with Plasmodium falciparum Transmission-Blocking Potential for Antimalarial Drug Discovery” (PLoS ONE, 2015).
Out of some 13,000 compounds screened, about 3,200 (25%) showed an effect of 50% or more. The list shows a part of the results.

Each compound was assayed on P. falciparum stage V gametocytes. Conditions: 48 h, 5 µM; inhibitor.
Parameters: BacTiter-Glo ATP luminescence viability of purified stage V gametocytes in 384-well plates, per cent inhibition versus DMSO

Row | Compound | % Inhibition [%]
1 | CCOc1ccc(C(=O)Nc2cc(Br)c3c(c2)CNCC3)cc1C#N [TCMDC-139731] | 94.42
2 | O=C(NCCN1CCC(c2ccncc2)CC1)c1ccc(Nc2nccc(Nc3ccc(Oc4ccccc4)cc3)n2)cc1 [TCMDC-138610] | -43.68
3 | Cc1nc2nc(N)nc(N)c2c(C)c1Cc1ccc([N+](=O)[O-])cc1 [TCMDC-137636] | 77.57
4 | COc1ccc(C(=O)Nc2cc(Cl)c3c(c2)C2CCCN2CC3)cc1C(F)(F)F (centres unmarked) [TCMDC-139417] | -51.32
5 | CCCNC(=O)c1cncc(-c2cccc(CNC3Cc4ccccc4C3)c2)c1 [TCMDC-134220] | -28.4
6 | CCc1ccc(-n2c(=O)c3cccnc3n2CC(=O)NC2CCCC2)cc1 [TCMDC-125158] | -2.653
7 | COc1ccc(CCNC(=O)c2ccc(-n3cc(NC(=O)c4cccnc4)cn3)cc2)cc1OC [TCMDC-124665] | 38.46
8 | CCCCCCCN(Cc1ccc(OC(C)(C)C(=O)OCC)cc1)C(=O)Nc1ccccc1OC(F)(F)F [TCMDC-131918] | 45.53
9 | O=c1c2ccccc2[nH]c2nc3ccccc3c(Nc3ccccc3)c12 [TCMDC-141996] | 28.3
10 | N#Cc1cccc(NC(=O)Nc2cccc(-c3cccc(-c4nc5ccc(F)cc5[nH]4)c3)c2)c1 [TCMDC-133197] | -38
11 | O=C1Nc2cccc3c2C1(CCCCN1CCC(c2c(-c4ccc(F)cc4)[nH]c4ccccc24)CC1)CCC3 (centres unmarked) [TCMDC-140656] | 74.07
12 | COc1ccc2ncc(C#N)c(CCN3CCC(NCc4ccc5c(c4)NC(=O)CO5)CC3)c2c1 [TCMDC-135645] | -0.6152
13 | COc1ccc(-c2ccc(NC(=O)c3cccc(F)c3)cc2)cc1CNC(C)C [TCMDC-132529] | -9.819
14 | CC[C@H]1CN2CC[C@@H]1C[C@H]2[C@H](O)c1cc(N2CCC(CO)CC2)nc2ccc(OC)cc12 [TCMDC-141418] | 34.66
15 | Cc1cccc2nc(-c3ccc(-c4cccc(CN5CCCC(O)C5)c4)s3)[nH]c12.O=C(O)C(F)(F)F (centres unmarked) [TCMDC-133834] | -3.04
16 | CCOc1ccc(-c2nonc2NC(=O)c2ccc(OC)cc2)cc1OCC [TCMDC-125208] | 49.87
17 | Cc1cc(NC(=O)NCCN2CCC(NS(=O)(=O)c3ccccc3Cl)C2)c2ccccc2n1 (centres unmarked) [TCMDC-136142] | -23.32
18 | COc1ccc(Cl)cc1N1CCN(CCCNC(=O)c2ccc(-c3nc4ccncc4[nH]3)c(Br)c2)CC1 [TCMDC-140145] | -23.34
19 | O=C(Nc1cccc(-c2ccc(-c3nc4ccccc4[nH]3)cc2)c1)Nc1ccc(F)c(F)c1F [TCMDC-133230] | -14.97
20 | O=C(c1cc(-c2ccco2)[nH]n1)N1CCN(S(=O)(=O)c2ccc(Cl)cc2)CC1 [TCMDC-124698] | 58.01
21 | COc1cccc(CNc2noc(-c3c(-c4ccccc4)noc3C)n2)c1OC [TCMDC-134204] | 10.03
22 | CCC(=O)N1CCc2cc(Br)cc(S(=O)(=O)N3CC(C)CC(C)C3)c21 (centres unmarked) [TCMDC-123873] | -4.792
23 | c1ccc2c(c1)CN(CC1CCOCC1)CC1(CCN(Cc3c[nH]c4cnccc34)CC1)O2 [TCMDC-133380] | 13.86
24 | O=S(=O)(NCCN1CCCC1)c1ccc(-c2cccc(CNCc3ccccc3)c2)s1 [TCMDC-132216] | 86.1
25 | CC(C)N(Cc1ccc(-c2ccc(C(F)(F)F)cc2)cc1)C(=O)Cn1c(SCc2cccc(F)c2F)cc(=O)c2cc(CN3CCCCC3)ccc21 [TCMDC-141593] | 103.1
26 | O=C(NC1CCC(N2CCC(c3nc4ccccc4s3)CC2)CC1)c1cc2ccccc2[nH]1 (centres unmarked) [TCMDC-132780] | -77.63
